High-throughput results: PubChem BioAssay, The Scripps Research Institute Molecular Screening Center
Compounds with a hit are over-represented: about 0.83% of the library has one in this group of screens.
S1P4 ag: S1P4 receptor agonists, primary screen, cell-based | AID 1509, 2009 | 220,000 compounds, 0.35% hits | S1P4-expressing cell line, agonist reporter assay | activation, % at 4.98 µM; in the data active means activation above about 11%
S1P3 antagonist: S1P3 receptor antagonists, primary screen, cell-based. inhibition, % at 4.98 µM. Sphingosine 1-phosphate receptor 3 (Homo sapiens), Q99500. CHO S1P3 NFAT-BLA reporter, FRET fluorescence, antagonist mode. 170,000 compounds, 0.27% hits;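 active means inhibition above the plate cutoff, the mean inhibition of test wells on that plate plus 3 SD, cut at about 28% in these data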;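 further: cells challenged with S1P at its EC80 of 0.8 µM; blue over green emission ratio from cleaved BLA substrate after 4 h stimulation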
S1P4 antagonist: S1P4 receptor antagonists, primary screen, cell-based. 220,000 compounds, 0.26% hits. AID 1510, 2009. S1P4-expressing cells, antagonist mode, reporter read-out. inhibition, % at 4.98 µM; in the data active means inhibition above about 29%
Hsp70 act: Hsp70 transcriptional activators, primary screen, cell-based, HeLa, Hsp70 promoter luciferase, luminescence, 10 µM; HeLa Hsp70 promoter luciferase reporter; scaled: vehicle 0, proteasome-inhibitor control 100%; activation, % at 10 µM; 200,000 compounds, 0.04% hits; AID 1203, 2008;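 active means activation above the mean across all tested compounds plus 3 SD, cutoff set per campaign, cut at about 5.5% in these data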
Pf gamet viab: late stage P. falciparum gametocyte viability inhibitors, primary screen, ATP luminescence, HTS; P. falciparum stage V gametocytes, 24 h; inhibition, % at 10.9 µM; AID 743093, 2013; 150,000 compounds, 0.065% hits;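 active means inhibition above the mean plus 3 SD of compounds within the control limits, set per campaign, cut at about 38% in these data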
S1P4 ag conf: S1P4 receptor agonists, retest, confirmation, cell-based, high throughput; 740 compounds, 7% hits; activation, % at 4.98 µM; AID 1523, 2009; shares compounds with S1P4 ag; S1P4 agonist cell-based reporter assay; in the data active means activation above about 12%
S1P1 agonist: S1P1 receptor agonists, human, counter-screen for S1P4 agonist project, cell-based | shares compounds with S1P4 ag | S1P1 agonist cell-based assay, activation | activation, % at 4.98 µM | 740 compounds, 4% hits; in the data active means activation above about 21%
Target sequence (P21453 whole entry, looked up): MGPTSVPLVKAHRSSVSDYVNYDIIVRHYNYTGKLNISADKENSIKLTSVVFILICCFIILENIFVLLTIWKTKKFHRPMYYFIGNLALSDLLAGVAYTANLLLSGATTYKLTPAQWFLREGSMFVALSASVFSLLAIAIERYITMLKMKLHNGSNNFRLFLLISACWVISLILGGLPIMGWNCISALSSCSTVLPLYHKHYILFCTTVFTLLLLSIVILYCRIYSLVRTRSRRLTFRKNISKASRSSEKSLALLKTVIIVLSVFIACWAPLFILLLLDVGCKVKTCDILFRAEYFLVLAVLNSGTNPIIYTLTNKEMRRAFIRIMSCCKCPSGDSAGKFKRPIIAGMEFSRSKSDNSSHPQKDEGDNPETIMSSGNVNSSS
Large screens that a line does not name were inactive (follow-up assays come after a bar, where shown).

CCOc1cc(C(N)=O)cc(Cl)c1OCc1ccccc1	S1P4 ag 24 | S1P4 ag conf inactive | S1P1 agonist inactive
O=c1[nH]c(/C=C\c2ccccc2F)nc(O)c1[N+](=O)[O-]	none (no result: S1P4 ag, S1P3 antagonist, S1P4 antagonist, Hsp70 act)
C=CCN(c1ccccc1)S(=O)(=O)c1cccc(C(=O)Nc2nc3ccccc3[nH]2)c1	S1P4 ag 22 | S1P4 ag conf inactive | S1P1 agonist inactive
CCOCCCn1c(=NC(C)=O)c(C(=O)OCC)cc2c(=O)n3ccccc3nc21	none (no result: Pf gamet viab)
O=c1cc(-c2ccccc2Cl)oc2cc(O)cc(O)c12	none
Cc1ccc(-n2c(SCC(=O)N3CC(=O)Nc4ccccc43)nc3ccccc3c2=O)cc1	S1P4 ag 27 (no result: Pf gamet viab) | S1P4 ag conf inactive | S1P1 agonist inactive
COc1ccc2cc(OC)c(C(=O)N3CCOCC3)cc2c1	S1P4 ag 14 | S1P4 ag conf inactive | S1P1 agonist inactive
COc1ccc(CNC(=O)c2sc3nc4c(c(C(F)(F)F)c3c2N)CCC4)cc1	S1P4 ag 196 (no result: Pf gamet viab) | S1P4 ag conf inactive | S1P1 agonist inactive
COCCNC(=O)c1ccccc1NC(=O)Cc1ccccc1[N+](=O)[O-]	S1P4 ag 234.7 | S1P4 ag conf inactive | S1P1 agonist inactive
Cc1c(Cc2ccccc2)sc(NC(=O)/C=C/c2cccc3ccccc23)c1C(N)=O	none
OCCOCCNc1ncnc2c1cnn2-c1ccc(Cl)cc1	S1P4 ag 67.8 (no result: S1P3 antagonist) | S1P4 ag conf inactive | S1P1 agonist inactive
CCOC(=O)c1c(NC(=O)COC)sc(C)c1C	none (no result: S1P3 antagonist, Pf gamet viab)
Cc1cc(C)nc(SCc2nnc(SCC(=O)O)n2-c2ccccc2)n1	S1P4 ag 14.0 | S1P4 ag conf inactive | S1P1 agonist inactive
CC(=O)Nc1ccc(S(=O)(=O)Oc2ccc(C(=S)N3CCCCC3)cc2)cc1	S1P4 ag 29 | S1P4 ag conf inactive | S1P1 agonist inactive
Cc1ccc(S(=O)(=O)N2CCOCC2)cc1NC(=O)COC(=O)c1n[nH]c(=O)c2ccccc12	none (no result: Pf gamet viab)
CCCCc1nc2ccccc2c(=O)n1NC(=O)c1c(O)c2ccccc2n(C)c1=O	none
O=C(NC1CC1)C1CCN(C2CCN(C(=O)CC3=CCCCC3)CC2)CC1	none
Cc1cccc(N=Cc2cc3c(cc2[N+](=O)[O-])OCO3)c1	S1P4 ag 16 (no result: S1P3 antagonist, Pf gamet viab) | S1P4 ag conf inactive | S1P1 agonist inactive
COc1cccc(NC(=S)N(CCc2c(C)[nH]c3ccccc23)Cc2cccs2)c1	S1P4 ag 16 (no result: Pf gamet viab) | S1P4 ag conf inactive | S1P1 agonist inactive
COc1ccc(NC(=O)CSc2nnc(Cc3cccs3)n2-c2ccc(C)cc2)cc1	none (no result: S1P3 antagonist, Pf gamet viab)
N#CCc1nc2ccccc2c(=O)[nH]1	none (no result: Hsp70 act)
O=c1cc(CSc2nc(NCc3ccccc3)c3ccccc3n2)nc2ccc(Cl)cn12	S1P4 ag 28.4 | S1P4 ag conf inactive | S1P1 agonist inactive
CN1CCc2c(sc3c2C(=O)NC(c2ccco2)N3)C1 (configuration not stated)	none
COCCNC(=O)/C(C#N)=c1\s/c(=C\c2ccccc2OC(F)F)c(=O)n1Cc1ccccc1	S1P4 ag 12.4 (no result: Pf gamet viab) | S1P4 ag conf inactive | S1P1 agonist inactive
CCOc1ccc(C(=O)NCC(C)C)cc1	none (no result: S1P3 antagonist, Pf gamet viab)
CCc1ccccc1NC(=O)CSc1nc2c(c(-c3ccco3)c1C#N)CCCC2	none (no result: Pf gamet viab)
CC(C)(C)c1ccc(C(=O)Nc2ncn[nH]2)cc1	none
CCC(C)(C(=O)NC1CCCCC1)N(Cc1cccs1)C(=O)c1ccccn1 (configuration not stated)	S1P4 ag 45 | S1P4 ag conf inactive | S1P1 agonist inactive
CC(=O)Oc1cc2oc(=O)c3c(c2cc1Cl)CCC3	S1P4 ag 15 (no result: Pf gamet viab) | S1P4 ag conf inactive | S1P1 agonist inactive
CNCc1c(C)nn(-c2ccccc2)c1C	S1P4 ag 34 (no result: Pf gamet viab) | S1P4 ag conf inactive | S1P1 agonist inactive
COc1ccccc1NC(=O)c1cc(Cl)ccc1NC(=O)c1ccco1	none (no result: S1P3 antagonist)
CCOC(=O)c1c(-n2c(C)cc(C=O)c2C)sc2c1CCCC2	S1P4 ag 16.1 (no result: S1P3 antagonist, Pf gamet viab) | S1P4 ag conf 21.1 | S1P1 agonist inactive
Cc1cccc2cc3c(NC(=O)C(C)C)nn(C)c3nc12	none (no result: Pf gamet viab)
CC(=O)Nc1ccc(N=Cc2nc(-c3ccc(C)cc3)oc2O)cc1	none
Cc1ccc(/C=C/C(=O)NCc2ccc(S(N)(=O)=O)cc2)o1	S1P4 ag 11.6 | S1P4 ag conf inactive | S1P1 agonist inactive
CCOc1ccc(C(=O)NCC(c2cccs2)N(C)C)cc1 (configuration not stated)	S1P4 ag 14.7 | S1P4 ag conf inactive | S1P1 agonist inactive
CCCn1c(SCC(=O)NCC2CCCO2)nc2c1c(=O)n(C)c(=O)n2C (configuration not stated)	S1P4 ag 34 | S1P4 ag conf inactive | S1P1 agonist inactive
CCOc1ccc(C(CC(=O)O)NC(=O)COc2ccccc2)cc1OC (configuration not stated)	S1P4 ag 44 (no result: Pf gamet viab) | S1P4 ag conf inactive | S1P1 agonist inactive
O=c1c2[nH]c3ccc(F)cc3c2ncn1CC1CCCO1 (configuration not stated)	S1P4 ag 38 (no result: Hsp70 act, Pf gamet viab) | S1P4 ag conf inactive | S1P1 agonist inactive
Cc1cc(C)nc(NC(=O)Cc2ccc([N+](=O)[O-])cc2)c1	S1P4 ag 30 | S1P4 ag conf inactive | S1P1 agonist inactive
Cn1c(O)c(N=NC(=S)Nc2ccccc2F)c2cc(S(=O)(=O)N3CCOCC3)ccc21	S1P4 ag 17.1 | S1P4 ag conf inactive | S1P1 agonist inactive
C/C(CC(=O)NC1CCCC1)=N\NC(=O)c1ccc([N+](=O)[O-])c(Cl)c1	none
NC(=O)C1CCN(C(=O)/C(=C/c2ccccc2)NC(=O)c2ccccc2)CC1	none (no result: S1P4 ag, S1P3 antagonist, S1P4 antagonist, Hsp70 act)
CC(=O)Nc1ccc(S(=O)(=O)Oc2ccc(C(=S)N3CCC(O)CC3)cc2)cc1	none
CC1CCN(Cc2cc(=O)oc3ccc4ccccc4c23)CC1	none (no result: Hsp70 act)
O=C(NCc1cccnc1)NC1CC(=O)N(c2ccc3c(c2)OCCO3)C1 (configuration not stated)	none
O=S(=O)(NCc1ccccc1Cl)c1cccs1	none
CCN(CC)S(=O)(=O)c1ccc(Cl)c(NC(=O)COC(=O)c2ccc(O)cc2)c1	none
COc1ccc(S(=O)(=O)N2c3ccccc3OCC2C)cc1 (configuration not stated)	S1P4 ag 15.2 | S1P4 ag conf inactive | S1P1 agonist inactive
S=C1N(c2ccccc2)C(c2ccc(Br)cc2)N2CCCN12 (configuration not stated)	none (no result: Hsp70 act)
COc1cccc(NC(=O)CSc2nnc(Cc3cccs3)n2-c2ccc(C)cc2)c1	S1P4 ag 13 (no result: S1P3 antagonist) | S1P4 ag conf inactive | S1P1 agonist inactive
CC(=O)NC1=NN(C(C)=O)C2(S1)C(=O)N(CC(C)C)c1ccc(C)cc12 (configuration not stated)	none (no result: Hsp70 act)
